# Results as given in article PMC5540273 (PLoS ONE, 2017).
# Tests used:
# Details in all cases: concentration: 1 μM, replicates: in singlicate; n = 1
# [1] = test system: CAMK2G
# [2] = test system: CAMK4
# [3] = test system: CAMKK1
# [4] = test system: CAMKK2
# [5] = test system: CASK
# [6] = test system: T1, CDC2L1
# T1 construct: gene CDK11B
# [7] = test system: CDC2L2
# [8] = test system: T2, CDC2L5
# T2 construct: gene CDK13
# [9] = test system: T3, CDK11
# T3 construct: gene CDK19
# [10] = test system: CDK2
# [11] = test system: CDK3
# [12] = test system: CDK4-cyclinD1
# [13] = test system: CDK4-cyclinD3
# [14] = test system: CDK4
# [15] = test system: CDK5
# [16] = test system: CDK7
# [17] = test system: CDK8
# [18] = test system: CDK9
# [19] = test system: CDKL1
# [20] = test system: CDKL2
# 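Also: KINOMEscan kinase panel screen.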
SMILES,%Inh [1] [%],%Inh [2] [%],%Inh [3] [%],%Inh [4] [%],%Inh [5] [%],%Inh [6] [%],%Inh [7] [%],%Inh [8] [%],%Inh [9] [%],%Inh [10] [%],%Inh [11] [%],%Inh [12] [%],%Inh [13] [%],%Inh [14] [%],%Inh [15] [%],%Inh [16] [%],%Inh [17] [%],%Inh [18] [%],%Inh [19] [%],%Inh [20] [%]
Cc1nc(N(C)[C@H]2CN(C(=O)CC#N)CC[C@H]2C)c2cc[nH]c2n1,12,6,7,4,15,0,0,0,0,0,2,0,23,0,16,11,0,0,0,0
CCC(=O)c1c(-c2ccccc2)c2cc(Cl)ccc2c(=O)n1Cc1cc(S(C)(=O)=O)n(CC(N)=O)n1,0,0,0,0,0,0,6,0,0,0,0,0,0,0,0,2,0,0,23,0
COC(=O)c1c(-c2ccccc2)c2cc(Br)ccc2c(=O)n1Cc1ccc(NC(=O)CCC(=O)O)cc1,8,0,0,0,0,16,0,13,7,4,5,0,0,8,0,5,0,0,1,0
COC(=O)c1c(-c2ccccc2)c2cc(C)ccc2c(=O)n1Cc1ccccc1,0,0,0,6,0,0,0,0,0,0,0,0,0,0,0,0,5,0,4,0
Nc1nc(-c2ccccc2F)c(-c2ccnc3ccccc23)s1 [GW560459],10,0,10,4,0,0,8,0,0,0,0,11,0,32,0,0,39,0,0,26
O=C(Nc1ccc2c(c1)OCO2)NC1CCN(c2ccnc(NCc3ccc(F)cc3)n2)CC1 [GSK1379859],22,0,0,25,0,0,6,0,53,0,0,0,0,13,0,0,0,0,9,13
CCC(=O)c1c(-c2ccccc2)c2cc(Cl)ccc2c(=O)n1Cc1cc(S(C)(=O)=O)n(CCC(C)(C)O)n1,18,19,18,28,0,9,13,23,14,0,2,0,20,0,10,38,0,17,10,0
COc1cc2ncn(-c3cc(OCc4ccncc4Br)c(C(N)=O)s3)c2cc1OC [GW854278],11,0,15,17,34,5,10,5,11,1,5,13,0,0,0,0,15,0,14,0
COc1cc2ncn(-c3cc(OCCCc4ccccc4)c(C(N)=O)s3)c2cc1OC [GSK205189],29,0,3,17,52,0,3,0,0,0,1,0,0,0,0,0,4,0,5,7
CCS(=O)c1ccc(-c2coc3ccc(-c4nnc(C)o4)cc23)cc1 (centres unmarked),0,0,0,0,0,0,0,14,0,0,0,25,0,32,12,20,5,0,0,0
Nc1nc(N)c2nc(-c3ccccc3)[nH]c2n1 [SKF-12778],4,0,6,0,0,0,0,5,0,0,1,20,0,0,5,7,23,0,0,2
Cc1ccc(Oc2ccc(Nc3ncnc4cc[nH]c34)cc2C)cn1,15,0,9,5,0,0,7,0,19,0,0,4,0,29,9,40,0,10,1,0
CCc1nc(-c2cccc(C)c2)c(-c2ccncc2)s1,0,0,0,0,0,0,3,0,0,0,8,6,0,0,3,0,0,7,33,4
Nc1ncnc2c1ncn2-c1cccc(F)c1 [SKF-97560],0,0,0,0,47,1,15,23,0,0,0,27,13,30,0,0,0,0,0,0
COc1cc2nccc(Nc3ccc(OCc4ccc(NC(C)=O)cc4)cc3)c2cc1OC.Cl [GW440135],9,0,11,1,0,0,0,0,34,0,4,37,0,34,0,0,36,0,1,0
CN1C(=O)C(Nc2ccccc2)=C(c2ccccc2)C1=O [SB-300079],0,0,0,0,0,0,0,0,0,0,12,9,0,11,5,6,13,1,4,13

SMILES,%Inh [1] [%],%Inh [2] [%],%Inh [3] [%],%Inh [4] [%],%Inh [5] [%],%Inh [6] [%],%Inh [7] [%],%Inh [8] [%],%Inh [9] [%],%Inh [10] [%],%Inh [11] [%],%Inh [12] [%],%Inh [13] [%],%Inh [14] [%],%Inh [15] [%],%Inh [16] [%],%Inh [17] [%],%Inh [18] [%],%Inh [19] [%],%Inh [20] [%]
COc1ccc(-n2cnc3c(N)ncnc32)cc1 [SKF-97236],6,12,0,0,0,0,0,4,0,19,25,0,0,11,8,11,0,0,29,1
Cc1nnc(-c2ccc3ncn(-c4ccc(S(C)=O)cc4)c3c2)o1 (centres unmarked),0,0,0,0,0,0,10,0,0,0,4,0,0,0,13,0,16,7,20,0
Cc1c(Cn2c(C)nn3c(=O)cc(N4CCO[C@H](C)C4)nc23)cccc1C(F)(F)F [GSK2373690],18,0,0,10,14,0,8,0,14,0,18,0,0,0,0,0,13,0,3,24
COc1cccc(C2=C(N(C)c3ccccc3)C(=O)NC2=O)c1 [SB-334865],9,0,0,0,30,43,27,0,0,3,12,2,8,0,0,0,6,39,0,23
Cc1cccc(-c2nc(Nc3ccc4c(cnn4C)c3)c3ccccc3n2)n1 [GW876731],0,0,2,0,0,0,6,0,10,6,0,0,0,1,0,11,0,0,0,23
FC(F)(F)c1ccc(-c2ncn(CCCN3CCOCC3)c2-c2ccncc2)cc1 [SB-217780],21,14,11,18,0,0,14,15,0,0,0,0,1,9,0,9,12,0,13,0
CN1C(=O)C(Nc2cc(Cl)c(O)c(Cl)c2)=C(c2ccc(Cl)cc2)C1=O [SB-404321],0,0,0,0,14,0,0,0,9,0,0,0,0,23,4,0,41,0,0,7
COc1cc(Nc2nccc(N3CCC(NC(=O)C(C)c4ccc(Cl)cc4)C3)n2)cc(OC)c1OC (centres unmarked) [GSK1379757],21,0,0,1,0,0,13,0,3,0,0,0,0,36,0,0,22,0,9,2
Nc1n[nH]c2ncc(-c3ccccc3)cc12 [SB-517081],11,0,0,0,24,0,5,0,0,0,26,0,5,23,0,0,0,0,8,34
CCS(=O)(=O)c1ccc(OC)c(Nc2ncc(-c3ccc(F)cc3)o2)c1.Cl [GW591947],21,0,1,12,3,0,0,0,19,0,0,0,0,14,0,0,19,0,14,29
Cn1c(=O)c(F)c(Nc2ccc(I)cc2F)c2c(=O)n(OC[C@H](O)CO)cnc21,34,22,24,33,0,14,15,13,0,0,38,1,0,0,0,0,46,14,51,29
COc1cccc(-n2cnc3c(N)ncnc32)c1 [SKF-97416],8,4,4,6,20,0,2,36,1,4,17,37,0,31,0,33,0,0,13,8
CN(C)c1cc(-c2ccc3c(N)n[nH]c3c2)nc(N)n1 [GSK2219329],19,0,0,9,0,0,22,0,0,10,0,0,0,0,0,0,0,0,7,11
Nc1ncnc2c1ncn2-c1ccc(Cl)cc1 [AH2635],13,0,0,10,0,0,28,0,0,0,0,0,0,42,0,0,33,0,0,6
Cc1nnc(-c2ccc(C)c(-c3ccc(C(=O)O)cc3)c2)o1 [GW608005],3,0,7,0,1,0,0,0,0,0,0,0,0,29,0,0,21,0,0,6
